Measurements reported in PubChem BioAssay (EPA / NIEHS).
Calls of active or inactive are those of the source. The calls were made as follows: active = hit-call score of the fitted dose curve at least 0.9, where 1 is the maximum; inactive = score below 0.9.

Legend:
[1] = read-out: Transforming growth factor beta 1 (TGFb1), TGFB1 (gene 7040); test: BSK_KF3CT_TGFb1: BioMAP Diversity Plus: KF3CT Assay for Transforming growth factor beta 1 (TGFb1) Biomarker Activity (AID 2283072); conditions: primary human keratinocytes with fibroblasts; actives raise or lower the signal
How it was run: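 Human keratinocyte plus foreskin fibroblast primary co-culture, dosed with chemical for 24 h. TGF-b1 quantified by ELISA. Activity fitted bidirectionally against DMSO negative control as baseline.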

[2] = read-out: Matrix Metallopeptidase 9 (MMP9), MMP9 (gene 4318); test: BSK_KF3CT_MMP9: BioMAP Diversity Plus: KF3CT Assay for Matrix Metallopeptidase 9 (MMP9) Biomarker Activity (AID 2283074); conditions: primary human keratinocytes with fibroblasts; actives raise or lower the signal;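 as to AC50: MMP9 protein level quantified by ELISA in the co-culture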
How it was run: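 Keratinocyte plus foreskin fibroblast human primary skin co-culture was dosed with chemical and MMP-9 was quantified by ELISA 24 h later. Bidirectional curve fitting used DMSO as negative control and activity baseline.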

[3] = read-out: urokinase plasminogen activator (uPA), PLAU (gene 5328); test: BSK_KF3CT_uPA: BioMAP Diversity Plus: KF3CT Assay for urokinase plasminogen activator (uPA) Biomarker Activity (AID 2283075); conditions: primary human keratinocytes with fibroblasts; actives raise or lower the signal
How it was run: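 Human keratinocyte plus foreskin fibroblast primary co-culture exposed to chemical for 24 h. uPA levels were quantified by ELISA, and activity was fitted bidirectionally against a DMSO negative-control baseline.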

[4] = read-out: CD40, CD40 (gene 958); test: BSK_LPS_CD40: BioMAP Diversity Plus: LPS Assay for CD40 Biomarker Activity (AID 2283076); conditions: primary human HUVEC with PBMC; actives raise or lower the signal
How it was run: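 HUVEC plus PBMC co-culture stimulated with LPS; CD40 quantified by ELISA 24 h after compound dosing. Fitting was bidirectional relative to DMSO. SRB staining of parallel cultures flagged overt cytotoxicity.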

[5] = read-out: E-selectin (Homo sapiens) (UniProt P16581); test: BSK_LPS_Eselectin: BioMAP Diversity Plus: LPS Assay for Eselectin Biomarker Activity (AID 2283077); conditions: primary human HUVEC with PBMC; actives raise or lower the signal
How it was run: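 Human umbilical vein endothelial cells co-cultured with PBMC under LPS stimulation; cell-surface E-selectin measured by ELISA 24 h after dosing. Change in either direction versus DMSO, with SRB total-protein staining in parallel cultures for cytotoxicity.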

[6] = read-out: Interleukin-8 (IL8), CXCL8 (gene 3576); test: BSK_LPS_IL8: BioMAP Diversity Plus: LPS Assay for Interleukin-8 (IL8) Biomarker Activity (AID 2283078); conditions: primary human HUVEC with PBMC; actives raise or lower the signal
How it was run: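 Human umbilical vein endothelial cells co-cultured with PBMC, LPS-stimulated, exposed to compound for 24 h. IL-8 quantified by ELISA; fitted in both directions against DMSO, with SRB total-protein staining of parallel cultures for cytotoxicity.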

[7] = read-out: Interleukin-1 alpha (IL1a), IL1A (gene 3552); test: BSK_LPS_IL1a: BioMAP Diversity Plus: LPS Assay for Interleukin-1 alpha (IL1a) Biomarker Activity (AID 2283080); conditions: primary human HUVEC with PBMC; actives raise or lower the signal
How it was run: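 Human umbilical vein endothelial cells co-cultured with PBMC and stimulated with LPS; IL-1a measured by ELISA 24 h after dosing. Bidirectional fitting against DMSO; cytotoxicity checked by SRB staining in parallel cultures.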

[8] = read-out: Monocyte Chemoattractant Protein-1 (MCP1), CCL2 (gene 6347); test: BSK_LPS_MCP1: BioMAP Diversity Plus: LPS Assay for Monocyte Chemoattractant Protein-1 (MCP1) Biomarker Activity (AID 2283081); conditions: primary human HUVEC with PBMC; actives raise or lower the signal;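 as to AC50: secreted MCP-1 protein quantified by ELISA in culture supernatant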
How it was run: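 Human umbilical vein endothelial cells co-cultured with PBMC, LPS-stimulated; secreted MCP-1 measured by ELISA 24 h after compound addition. Bidirectional curve fitting against DMSO baseline; SRB total-protein staining in parallel cultures for cytotoxicity.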

[9] = BSK_LPS_PGE2: BioMAP Diversity Plus: LPS Assay for Prostaglandin E2 (PGE2) Biomarker Activity (AID 2283082); conditions: primary human HUVEC with PBMC; actives raise or lower the signal;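 as to AC50: secreted prostaglandin E2 measured by ELISA in LPS-stimulated co-culture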
How it was run: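 HUVEC plus PBMC co-culture stimulated with LPS; secreted PGE2 quantified by ELISA 24 h after chemical dosing. Activity fitted bidirectionally against DMSO as negative control and baseline; parallel SRB total-protein staining served as cytotoxicity check.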

[10] = read-out: Macrophage colony-stimulating factor (MCSF), CSF1 (gene 1435); test: BSK_LPS_MCSF: BioMAP Diversity Plus: LPS Assay for Macrophage colony-stimulating factor (MCSF) Biomarker Activity (AID 2283083); conditions: primary human HUVEC with PBMC; actives raise or lower the signal
How it was run: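 HUVEC–PBMC co-culture, M-CSF measured by ELISA 24 h after chemical dosing. Fitted in both directions relative to DMSO as negative control; overt cytotoxicity assessed by SRB total-protein staining in parallel cultures.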

[11] = read-out: Tissue Factor, F3 (gene 2152); test: BSK_LPS_TissueFactor: BioMAP Diversity Plus: LPS Assay for Tissue Factor Biomarker Activity (AID 2283084); conditions: primary human HUVEC with PBMC; actives raise or lower the signal
How it was run: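 Human umbilical vein endothelial cells co-cultured with PBMC were dosed with compound. Cell-surface CD142 was measured by ELISA 24 h later. Activity was fitted bidirectionally against DMSO, with SRB total-protein staining in parallel cultures for cytotoxicity.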

[12] = read-out: Vascular cell adhesion molecule 1 (VCAM1), VCAM1 (gene 7412); test: BSK_LPS_VCAM1: BioMAP Diversity Plus: LPS Assay for Vascular cell adhesion molecule 1 (VCAM1) Biomarker Activity (AID 2283086); conditions: primary human HUVEC with PBMC; actives raise or lower the signal
How it was run: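 Human umbilical vein endothelial cells co-cultured with peripheral blood mononuclear cells under LPS stimulation were exposed to test chemical for 24 h. VCAM-1 levels were then measured by ELISA, with bidirectional curve fitting relative to DMSO as negative control and baseline.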

[13] = read-out: CD38, CD38 (gene 952); test: BSK_SAg_CD38: BioMAP Diversity Plus: SAg Assay for CD38 Biomarker Activity (AID 2283087); conditions: primary human HUVEC with PBMC; actives raise or lower the signal
How it was run: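 Fluorescence ELISA of cell-surface CD38 served as the read-out, with either increase or decrease fitted against DMSO controls. Cells were a human umbilical vein endothelium plus PBMC co-culture under SEB/TSST-1 stimulation, measured 24 h after dosing.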

[14] = read-out: CD40, CD40 (gene 958); test: BSK_SAg_CD40: BioMAP Diversity Plus: SAg Assay for CD40 Biomarker Activity (AID 2283088); conditions: primary human HUVEC with PBMC; actives raise or lower the signal
How it was run: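 HUVEC plus PBMC co-culture, superantigen-activated, with CD40 read by ELISA 24 h after dosing. Curves fitted in both directions against DMSO. Overt cytotoxicity checked by parallel SRB total-protein staining.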

[15] = read-out: CD69, CD69 (gene 969); test: BSK_SAg_CD69: BioMAP Diversity Plus: SAg Assay for CD69 Biomarker Activity (AID 2283089); conditions: primary human HUVEC with PBMC; actives raise or lower the signal;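 as to AC50: cell surface CD69 protein quantified by ELISA with fluorescence detection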
How it was run: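 HUVEC co-cultured with PBMC were dosed with chemical, and CD69 was measured by ELISA with fluorescence read-out 24 h later. Bidirectional curve fitting used DMSO as negative control and activity baseline.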

[16] = read-out: Monocyte Chemoattractant Protein-1 (MCP1), CCL2 (gene 6347); test: BSK_SAg_MCP1: BioMAP Diversity Plus: SAg Assay for Monocyte Chemoattractant Protein-1 (MCP1) Biomarker Activity (AID 2283090); conditions: primary human HUVEC with PBMC; actives raise or lower the signal
How it was run: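 MCP-1 levels in the endothelial–PBMC SAg co-culture were quantified by ELISA at 24 h post-dosing; both increases and decreases versus DMSO scored. Cytotoxicity monitored by SRB total protein in parallel cultures.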

[17] = read-out: C-C motif chemokine 2 (Homo sapiens) (UniProt P13500); test: BSK_KF3CT_MCP1: BioMAP Diversity Plus: KF3CT Assay for Monocyte Chemoattractant Protein 1 (MCP1/CCL2) Biomarker Activity (AID 2283073); conditions: primary human keratinocytes with fibroblasts; actives raise or lower the signal
How it was run: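 Human keratinocyte–foreskin fibroblast co-culture; MCP-1 measured by ELISA 24 h after dosing. Bidirectional fit vs DMSO; cytotoxicity tracked by SRB total protein in parallel cultures.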

[18] = read-out: Tumor necrosis factor (Homo sapiens) (UniProt P01375); test: BSK_LPS_TNFa: BioMAP Diversity Plus: LPS Assay for Tumour Necrosis Factor alpha (TNFa) Biomarker Activity (AID 2283085); conditions: primary human HUVEC with PBMC; actives raise or lower the signal
How it was run: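 Human umbilical vein endothelial cells co-cultured with PBMC were exposed to test chemical and TNFa measured by ELISA 24 h after dosing. Bidirectional curve fitting was done relative to DMSO as negative control and baseline.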

[19] = BSK_LPS_SRB: Viability Assessment in the BioMAP Diversity Plus: LPS Assay (AID 2283079); conditions: primary human HUVEC with PBMC;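 also: total protein by sulforhodamine B absorbance as a cytotoxicity measure; measured one day after compound addition; fitted in both directions against DMSO so loss or gain of signal counts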
How it was run: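 Co-culture of human umbilical vein endothelial cells and PBMC, read 24 h after dosing. Total protein by 0.1% SRB staining after 10% TCA fixation, absorbance at 560 nm; bidirectional fit against DMSO.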

Measured: AC50

E-selectin (Homo sapiens), sequence (P16581 whole entry, looked up): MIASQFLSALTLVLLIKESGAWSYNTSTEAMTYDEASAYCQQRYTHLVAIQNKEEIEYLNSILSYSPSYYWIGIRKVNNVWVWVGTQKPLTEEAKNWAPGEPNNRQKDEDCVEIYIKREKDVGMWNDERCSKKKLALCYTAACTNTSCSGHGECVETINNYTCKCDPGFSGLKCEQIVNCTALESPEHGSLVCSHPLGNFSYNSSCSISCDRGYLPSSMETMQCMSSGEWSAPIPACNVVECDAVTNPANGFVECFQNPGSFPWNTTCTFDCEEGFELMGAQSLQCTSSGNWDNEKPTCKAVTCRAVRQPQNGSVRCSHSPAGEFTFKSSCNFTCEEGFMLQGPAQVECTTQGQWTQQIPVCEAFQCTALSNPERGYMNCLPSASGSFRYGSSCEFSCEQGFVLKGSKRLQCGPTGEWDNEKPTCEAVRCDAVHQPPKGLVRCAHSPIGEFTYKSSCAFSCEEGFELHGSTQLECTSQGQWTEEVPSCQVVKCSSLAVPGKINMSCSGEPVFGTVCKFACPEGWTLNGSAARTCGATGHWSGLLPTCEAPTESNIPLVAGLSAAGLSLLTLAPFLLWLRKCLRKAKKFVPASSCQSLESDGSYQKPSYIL
Tumor necrosis factor (Homo sapiens), sequence (P01375 whole entry, looked up): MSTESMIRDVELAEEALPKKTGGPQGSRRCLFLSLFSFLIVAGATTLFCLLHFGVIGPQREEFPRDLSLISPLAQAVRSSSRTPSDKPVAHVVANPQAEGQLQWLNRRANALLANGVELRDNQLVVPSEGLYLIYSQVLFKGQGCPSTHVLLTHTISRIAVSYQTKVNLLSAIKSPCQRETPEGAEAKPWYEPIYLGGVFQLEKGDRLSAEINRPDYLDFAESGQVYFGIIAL

CCCCCCCCc1ccc(O)cc1
active: [1] 22.4 µM | [2] 28.8 µM | [3] 31.6 µM | [4] 31.5 µM | [5] 37.8 µM | [6] 36.5 µM | [7] 31 µM | [8] 37.4 µM | [9] 3.96 µM | [10] 30.8 µM | [11] 38.1 µM | [12] 30.5 µM | [13] 31.2 µM | [14] 32.2 µM | [15] 31.7 µM | [16] 32.6 µM

CCOC(=O)/C=C(C)/C=C/C[C@@H](C)CCCC(C)C
active: [1] 13.5 µM | [17] 7.27 µM | [2] 30.2 µM | [3] 31.2 µM | [4] 20 µM | [5] 34.8 µM | [6] 32.7 µM | [8] 30.7 µM | [9] 10.1 µM | [10] 15.5 µM | [11] 29.2 µM | [12] 25.7 µM | [13] 30.7 µM | [14] 25.8 µM | [15] 20 µM | [16] 29 µM

Oc1c(I)cc(I)cc1I
inactive: [17] | [6] | [8] | [9] | [11] | [18]
active: [1] 7.06 µM | [2] 5.35 µM | [3] 31.2 µM | [4] 14.2 µM | [5] 27.6 µM | [10] 31.1 µM | [12] 14.3 µM | [13] 25.4 µM | [14] 25.3 µM | [15] 29.4 µM | [16] 32.3 µM

BrCCBr
inactive: [1] | [17] | [2] | [3] | [4] | [5] | [6] | [8] | [9] | [10] | [11] | [12] | [13] | [14] | [15] | [16]

Nc1cccc2ccccc12
active: [2] 20 µM | [11] 9.83 µM
inactive: [1] | [3] | [4] | [5] | [6] | [7] | [8] | [9] | [10] | [12] | [13] | [14] | [15] | [16]

O=c1[nH]c(=O)[nH]c(=O)[nH]1
inactive: [1] | [17] | [2] | [3] | [4] | [5] | [6] | [8] | [9] | [10] | [11] | [12] | [13] | [14] | [15] | [16]

Nc1ccc(-c2ccc(N)c(Cl)c2)cc1Cl
active: [2] 4.21 µM | [19] 7.78 µM | [12] 1.85 µM
inactive: [1] | [17] | [3] | [4] | [5] | [6] | [8] | [9] | [10] | [11] | [13] | [14] | [15] | [16]
